Data on 28 compounds can be found in PubChem BioAssay (Tox21).

Structures are written as SMILES. Inconclusive results are not listed. Values without a mark were called inactive. Activity calls are given as the source filed them. The call rests on the fitted dose curve.
On the % scale 0 is the no-effect control and ±100 the full control effect.

The target of this test is 5-hydroxytryptamine receptor 2A (Homo sapiens) (UniProt P28223). The test can be described thus: 5-hydroxytryptamine receptor 2A (HTR2A) small molecule agonists, cell-based qHTS assay (AID 1963587). Further: nearly all actives have a fitted effect of over 30% in size. The note with it: HTR2A-CHO cells, calcium flux fluorescence, agonist mode; series mostly up to 76.8 µM; activation: at the top concentration. The method in brief: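 HTR2A-CHO cells, plated 18 h at 37 C/5% CO2, dye-loaded 1 h at 37 C; compounds in DMSO added by pin tool (agonist mode). Intracellular calcium flux read as kinetic fluorescence on FDSS over 2 min at 1 s intervals.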
5-hydroxytryptamine receptor 2A (Homo sapiens), sequence (P28223 whole entry, looked up): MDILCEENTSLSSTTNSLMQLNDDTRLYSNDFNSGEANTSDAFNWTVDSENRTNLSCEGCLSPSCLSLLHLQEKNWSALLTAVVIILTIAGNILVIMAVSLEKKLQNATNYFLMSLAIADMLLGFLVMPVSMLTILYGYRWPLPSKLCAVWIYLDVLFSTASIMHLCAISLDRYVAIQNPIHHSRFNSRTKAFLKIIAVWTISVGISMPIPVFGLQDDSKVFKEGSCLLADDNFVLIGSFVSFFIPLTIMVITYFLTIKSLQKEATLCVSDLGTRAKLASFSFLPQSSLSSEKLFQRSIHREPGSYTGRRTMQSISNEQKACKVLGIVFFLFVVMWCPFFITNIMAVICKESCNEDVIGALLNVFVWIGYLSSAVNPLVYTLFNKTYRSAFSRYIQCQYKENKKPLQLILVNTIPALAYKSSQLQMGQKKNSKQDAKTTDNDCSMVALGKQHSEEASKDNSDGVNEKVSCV
With `O=Cc1cccc([N+](=O)[O-])c1`, the “activation” value was -2.94%.

Take `CC(COCCO)OCCO` (stereo not drawn): the “activation” value was 4.04%.

Regarding `NC(=O)N[C@@H](CCC(=O)O)C(=O)O`, the “activation” value is 1.32% [at 35.6 µM].

Turning to `COc1ccc2cc(C=O)ccc2c1`, the “activation” value is -5.27% [at 35.6 µM].

Regarding `CC(O)CCCCn1c(=O)c2c(ncn2C)n(C)c1=O` (stereo not drawn), the “activation” value was -0.751% [at 35.6 µM].

As for `NC(=O)CCCCC(N)=O`, the “activation” value is -0.515%.

With `NCC1CCCC(CN)C1` (stereo not drawn), the “activation” value is 1.01%.

In the case of `CC(=O)CC(=O)Nc1ccc2[nH]c(=O)[nH]c2c1`, the “activation” value was 4.93%.

As to `Oc1ccc(O)c2c(O)cccc12`, the “activation” value is -0.362%.

On to `CCCOC(C)=O`, for which the “activation” value is -3.86%.

Take `CCCCCCCCCCCC[N+](C)(C)CCCS(=O)(=O)[O-]`: the “activation” value is 3.18%.

Turning to `CC(C)=C1CC[C@@H](C)CC1=O`, the “activation” value was -0.924%.

As for `O=C(O)c1ccc([N+](=O)[O-])cc1`, the Potency result was “inactive”.

With `C=CCCCCCCCCC(=O)OCCCC`, the “activation” value was 0.602%.

Take `CC(=O)NCCO`: the “activation” value is 0.133%.

Consider `NNC(=O)c1cccc(C(=O)NN)c1`, for which the “activation” value was 3.94%.

Consider `O=C(C(=O)c1ccco1)c1ccco1`, for which the “activation” value was 6.17%.

Consider `COc1ccc(Cl)cc1C`, for which the “activation” value is -1.38%.

Take `Nc1ncnc2c1ncn2Cc1c(F)cccc1Cl`: the “activation” value is 4.07% [at 35.6 µM].

`NC(=S)Nc1cccc2ccccc12`: the activation was 1.75% [at 7.02 µM].

`NCCOCCN`: the “activation” value was 3.2%.

`O=C1OC(CN2CCOCC2)CN1/N=C/c1ccc([N+](=O)[O-])o1` (stereo not drawn): the “activation” value is -1.23% [at 35.6 µM].

For `N[C@H]1C(O)O[C@H](CO)[C@@H](O)[C@@H]1O` (stereo partly drawn), the “activation” value is 1.24% [at 35.6 µM].

Take `C=C(C)[C@H]1CC=C(C)CC1`: the “activation” value is 1.03%.

Turning to `CC1=CC[C@@H](C(C)(C)O)CC1`, the “activation” value was -2.28%.

`CCCCCCCCCCCCCCC(=O)O`: the “activation” value was -1.72%.

In the case of `CC(COC(=O)c1ccccc1)OC(=O)c1ccccc1` (stereo not drawn), the “activation” value is 0.534%.

As for `F[Si-2](F)(F)(F)(F)F`, the “activation” value is -1.83%.
